In PubChem BioAssay one finds growth inhibition, inhibition and outcome data, which are given here for 25 molecules.

The inhibition is the change of the read-out against control, counted positive when it falls.

Values without a mark were called inactive. For some of these results: Potency and affinity values are given separately. The source made the active and inactive calls. Unless noted, how the calls were made is not given here.

Assay [1] can be described thus: antimalarial activity against Dd2 strain (AID 2302;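 active means growth inhibition above 50% at the single 2 µM test dose, taken to imply half-maximal potency below 2 µM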;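 further: 0% = DMSO untreated growth and 100% = chloroquine plus artemisinin killed control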). To be noted: P. falciparum Dd2 in RBCs, LDH growth readout, 72 h; at 2 µM; hits give high values.
Assay [2] has as its target L-lactate dehydrogenase (Plasmodium falciparum (isolate CDC / Honduras)) (UniProt Q27743). Description: PfLDH activity inhibition – cell lysate, 3D7 strain, counter-screen for P. falciparum growth inhibition project (AID 2304).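 Further: 0% = vehicle and 100% = reference inhibitor.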 To be noted: P. falciparum 3D7 crude extract, LDH APAD/NBT absorbance; at 2 µM; hits give high values.
Assay [3] is described as follows: inhibition of 3D7 malaria parasite growth – strain 3D7 (AID 2306).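 Further: 0% = DMSO wells and 100% = chloroquine plus artemisinin control wells.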 To be noted: P. falciparum 3D7 erythrocytic growth, LDH absorbance, 72 h; at 2 µM; hits give high values.
Assay [4] deals with Calcium-dependent protein kinase 1 (Plasmodium falciparum (isolate 3D7)) (UniProt P62344). Description: PfCDPK1 kinase inhibitors, biochemical, TCAMS library (AID 1159585; cut-off not given, nearly all actives have IC50 up to about 0.98 µM;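 further: inhibitors leave more ATP so luminescence rises with inhibition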). To be noted: recombinant PfCDPK1, Kinase-Glo ATP depletion luminescence. A general note: In Kinase-Glo more light means more ATP remaining.
Assay [5] addresses Plasmodium falciparum protein kinase 6 (PK6, PF3D7_1337100) (UniProt Q8IDW1). The assay is described as follows: PfPK6 kinase inhibitors, biochemical, TCAMS library (AID 1159586). To be noted: recombinant PfPK6, Kinase-Glo ATP depletion luminescence.
The target in assay [6] is Protein kinase 7 (PK7), Plasmodium falciparum 3D7 (PF3D7_0213400) (UniProt Q7YTF7). Description: inhibition of Plasmodium PK7 catalytic activity – biochemical, TCAMS antimalarial set, Kinase-Glo luminescence (AID 1159587). The conditions noted are these: recombinant PfPK7, Kinase-Glo ATP depletion luminescence.
Assay [7] addresses Calcium-dependent protein kinase 4 (Plasmodium falciparum (isolate 3D7)) (UniProt Q8IBS5). The assay is described as follows: PfCDPK4 kinase inhibitors, biochemical, TCAMS library (AID 1159588; cut-off not given, nearly all actives have IC50 up to about 0.91 µM). To be noted: recombinant PfCDPK4, Kinase-Glo ATP depletion luminescence.

Chain of Protein kinase 7 (PK7), Plasmodium falciparum 3D7 (PF3D7_0213400) (Q7YTF7 1-343): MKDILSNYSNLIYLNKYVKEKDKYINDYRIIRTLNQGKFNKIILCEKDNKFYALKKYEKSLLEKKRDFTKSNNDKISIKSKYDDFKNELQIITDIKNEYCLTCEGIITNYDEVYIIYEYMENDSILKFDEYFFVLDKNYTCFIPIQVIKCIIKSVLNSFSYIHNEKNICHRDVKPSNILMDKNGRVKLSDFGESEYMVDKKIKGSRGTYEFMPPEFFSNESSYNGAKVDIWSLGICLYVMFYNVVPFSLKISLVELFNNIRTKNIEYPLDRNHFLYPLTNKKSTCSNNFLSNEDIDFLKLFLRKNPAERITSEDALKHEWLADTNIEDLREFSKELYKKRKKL
Chain of Calcium-dependent protein kinase 1 (Plasmodium falciparum (isolate 3D7)) (P62344 whole entry, looked up): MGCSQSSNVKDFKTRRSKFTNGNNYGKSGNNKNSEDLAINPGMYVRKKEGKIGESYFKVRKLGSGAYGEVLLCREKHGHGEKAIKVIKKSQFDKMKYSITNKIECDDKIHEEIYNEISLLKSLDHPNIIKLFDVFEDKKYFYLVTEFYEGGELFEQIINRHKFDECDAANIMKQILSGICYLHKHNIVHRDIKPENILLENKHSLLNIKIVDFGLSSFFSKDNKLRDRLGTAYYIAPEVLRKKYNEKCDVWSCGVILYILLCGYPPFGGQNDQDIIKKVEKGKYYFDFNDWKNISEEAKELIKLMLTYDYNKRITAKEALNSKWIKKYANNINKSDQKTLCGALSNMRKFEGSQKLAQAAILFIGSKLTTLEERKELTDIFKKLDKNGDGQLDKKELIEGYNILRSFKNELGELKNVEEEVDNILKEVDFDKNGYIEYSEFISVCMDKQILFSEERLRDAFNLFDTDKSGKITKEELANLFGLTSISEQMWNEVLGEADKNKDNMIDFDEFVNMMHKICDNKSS
Chain of Calcium-dependent protein kinase 4 (Plasmodium falciparum (isolate 3D7)) (Q8IBS5 whole entry, looked up): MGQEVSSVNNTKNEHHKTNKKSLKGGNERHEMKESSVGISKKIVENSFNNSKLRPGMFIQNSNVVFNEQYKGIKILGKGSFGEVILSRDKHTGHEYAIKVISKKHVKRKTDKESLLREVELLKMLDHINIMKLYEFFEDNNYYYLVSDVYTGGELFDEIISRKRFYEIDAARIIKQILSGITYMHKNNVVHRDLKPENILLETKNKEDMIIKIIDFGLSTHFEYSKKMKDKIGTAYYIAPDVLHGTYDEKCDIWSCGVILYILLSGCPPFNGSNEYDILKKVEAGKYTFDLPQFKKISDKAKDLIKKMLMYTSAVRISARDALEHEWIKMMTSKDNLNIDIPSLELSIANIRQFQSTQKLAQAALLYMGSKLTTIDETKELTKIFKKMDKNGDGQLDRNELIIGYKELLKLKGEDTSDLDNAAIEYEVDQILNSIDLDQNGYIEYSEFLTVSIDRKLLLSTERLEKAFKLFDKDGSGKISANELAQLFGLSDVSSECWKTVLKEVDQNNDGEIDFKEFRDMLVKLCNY
Chain of Plasmodium falciparum protein kinase 6 (PK6, PF3D7_1337100) (Q8IDW1 1-305): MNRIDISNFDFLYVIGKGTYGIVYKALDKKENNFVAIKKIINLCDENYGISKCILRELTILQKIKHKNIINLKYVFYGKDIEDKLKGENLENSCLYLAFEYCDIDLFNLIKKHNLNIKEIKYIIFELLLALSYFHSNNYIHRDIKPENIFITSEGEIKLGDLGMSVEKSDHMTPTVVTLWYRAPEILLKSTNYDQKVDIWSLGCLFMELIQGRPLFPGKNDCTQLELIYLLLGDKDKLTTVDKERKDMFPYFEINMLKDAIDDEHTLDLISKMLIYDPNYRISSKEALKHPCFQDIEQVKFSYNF
Chain of L-lactate dehydrogenase (Plasmodium falciparum (isolate CDC / Honduras)) (Q27743 whole entry, looked up): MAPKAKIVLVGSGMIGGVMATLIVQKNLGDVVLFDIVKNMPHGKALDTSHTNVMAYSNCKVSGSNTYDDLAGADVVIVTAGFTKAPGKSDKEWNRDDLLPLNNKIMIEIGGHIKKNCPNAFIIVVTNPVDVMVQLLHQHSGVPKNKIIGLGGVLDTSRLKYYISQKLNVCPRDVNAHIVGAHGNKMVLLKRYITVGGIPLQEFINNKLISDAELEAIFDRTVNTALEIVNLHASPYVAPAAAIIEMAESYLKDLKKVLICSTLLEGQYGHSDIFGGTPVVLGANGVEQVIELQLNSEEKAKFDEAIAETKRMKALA

On to `COc1ccccc1-c1nc2c(ccc3nc(N)nc(N)c32)[nH]1`, for which the growth inhibition in assay [1] is 93% (active); in assay [3] it was 101% (active). In addition, in assay [2], the inhibition was 2%. Also, the result in assay [4], in assay [5], in assay [6] and in assay [7] was inactive.

Take `O=c1c2ccc(Sc3ccccn3)cc2n(-c2ccccc2)c2cc(Sc3ccccn3)ccc12`: the growth inhibition in assay [1] was 70% (active); in assay [3] it was 89% (active). Moreover, the inhibition in assay [2] is -3%. In addition, the outcome in assay [4], in assay [5], in assay [6] and in assay [7] was inactive.

For the molecule `Cc1[nH]c(C)c(-c2ccc(Oc3ccc(Cl)cc3)cc2)c(=O)c1I`, the values for the growth inhibition in assay [1] and in assay [3] were 49% and 88% (active), respectively. Besides, in assay [2], the inhibition is 5%. The result in assay [4], in assay [5], in assay [6] and in assay [7] was inactive.

With `CCc1ccc(Cc2cnc3nc(N)nc(N)c3c2C)cc1`, the growth inhibition in assay [1] is -1%; in assay [3], 97% (active). Also, the inhibition in assay [2] is 0%. The outcome in assay [4], in assay [5], in assay [6] and in assay [7] was inactive.

As to `N=C(N)c1ccc2[nH]c(-c3cc4cc(C(=N)N)ccc4o3)cc2c1`, the growth inhibition in assay [1] was 87% (active); in assay [3], 94% (active). Further, in assay [2], the inhibition is 5%. Also, the result in assay [4], in assay [5], in assay [6] and in assay [7] was inactive.

As for `CCCOc1ccc(CNCCCCCCNCc2ccc(OCCC)c3ccccc23)c2ccccc12`, the growth inhibition was 96% (active) in assay [1] and 101% (active) in assay [3]. Moreover, the inhibition in assay [2] is -2%. Also, the outcome in assay [4], in assay [5], in assay [6] and in assay [7] was inactive.

With `COc1cc(Cc2cnc(N)nc2N)cc(OCCCCC#N)c1OC`, the results for the growth inhibition in assay [1] and in assay [3] were -1% and 86% (active), respectively. Moreover, the inhibition in assay [2] was 8%. Also, the result in assay [4], in assay [5], in assay [6] and in assay [7] was inactive.

In the case of `CC(CN=C(N)c1cccc(C(N)=NCC(C)Oc2cccc(C3CCCCC3)c2)n1)Oc1cccc(C2CCCCC2)c1` (stereo not given), the growth inhibition in assay [1] was 31%; in assay [3] it was 90% (active). The inhibition in assay [2] is 2%. Further, the result in assay [4], in assay [5], in assay [6] and in assay [7] was inactive.

Turning to `CC(C)(C)c1ccc(Cc2cccc3nc(N)nc(N)c23)cc1`, the growth inhibition is 51% (active) in assay [1] and 100% (active) in assay [3]. In addition, the inhibition in assay [2] was 4%. For the same molecule, the result in assay [4], in assay [5], in assay [6] and in assay [7] was inactive.

Take `Cc1nc(NCc2ccccc2)cc(Nc2cc(NCc3ccccc3)nc(C)n2)n1`: the growth inhibition was 32% in assay [1] and 90% (active) in assay [3]. For the same molecule, in assay [2], the inhibition was 8%. The result in assay [4], in assay [5], in assay [6] and in assay [7] was inactive.

For `Cc1nc(N)nc(N)c1-c1cc(Cl)c(Cl)c(Cl)c1`, the results for the growth inhibition in assay [1] and in assay [3] were 0% and 97% (active), respectively. Moreover, in assay [2], the inhibition is 2%. Further, the outcome in assay [4], in assay [5], in assay [6] and in assay [7] was inactive.

As to `Cc1[nH]c(C)c(-c2ccc(Oc3ccc(Cl)c(Cl)c3)cc2)c(=O)c1Br`, the growth inhibition in assay [1] was 96% (active); in assay [3], 97% (active). The inhibition in assay [2] was -1%. Moreover, the result in assay [4], in assay [5], in assay [6] and in assay [7] was inactive.

For `Cc1[nH]c(C)c(-c2ccc(Oc3cccc(C(F)(F)F)c3)cc2)c(=O)c1Br`, the results for the growth inhibition in assay [1] and in assay [3] were 97% (active) and 99% (active), respectively. The inhibition in assay [2] was 4%. Further, the outcome in assay [4], in assay [5], in assay [6] and in assay [7] was inactive.

In the case of `CCn1c(O)c(N=NC(=S)N2CCCC2)c2ccccc21`, the figures for the growth inhibition in assay [1] and in assay [3] were 9% and 91% (active), respectively. Moreover, the inhibition in assay [2] was 4%. In addition, the outcome in assay [4], in assay [5], in assay [6] and in assay [7] was inactive.

For the molecule `Nc1nc(N)c2c3c(ccc2n1)CCC3`, the growth inhibition in assay [1] was 2%; in assay [3] it was 92% (active). Besides, in assay [2], the inhibition is -3%. The outcome in assay [4], in assay [5], in assay [6] and in assay [7] was inactive.

Regarding `CCCCNCc1ccc(OCc2cccc(COc3ccc(CNCCCC)cc3I)c2)c(I)c1`, the growth inhibition in assay [1] is 13%; in assay [3], 87% (active). Moreover, in assay [2], the inhibition was 6%. Besides, the result in assay [4], in assay [5], in assay [6] and in assay [7] was inactive.

As to `COc1ccc(Cc2c(Cl)nc3nc(N)nc(N)c3c2C)c(OC)c1OC`, the growth inhibition in assay [1] was -3%; in assay [3] it was 98% (active). For the same molecule, in assay [2], the inhibition was -2%. For the same molecule, the result in assay [4], in assay [5], in assay [6] and in assay [7] was inactive.

On to `COc1ccc2c(c1CNCCCCCCNCc1c(OC)ccc3c1CCCC3)CCCC2`, for which the figures for the growth inhibition in assay [1] and in assay [3] were 7% and 94% (active), respectively. Further, the inhibition in assay [2] is 6%. The outcome in assay [4], in assay [5], in assay [6] and in assay [7] was inactive.

Turning to `c1ccc2c(NCCOCCNc3c4ccccc4nc4ccccc34)c3ccccc3nc2c1`, the growth inhibition in assay [1] is -1%; in assay [3], 94% (active). In addition, in assay [2], the inhibition is 5%. Besides, the outcome in assay [4], in assay [5], in assay [6] and in assay [7] was inactive.

Regarding `CCCCCCCN(Cc1ccc(OC(C)(C)C(=O)OCC)cc1)C(=O)Nc1ccc(Cl)cc1OCC`, the values for the growth inhibition in assay [1] and in assay [3] were 89% (active) and 95% (active), respectively. Also, in assay [2], the inhibition is 1%. The result in assay [4], in assay [5], in assay [6] and in assay [7] was inactive.

For `CCc1cccc(-c2cc(=N)n(C)c3nc(N)[nH]c(=O)c23)c1`, the growth inhibition was 28% in assay [1] and 85% (active) in assay [3]. Also, the inhibition in assay [2] was 3%. The outcome in assay [4], in assay [5], in assay [6] and in assay [7] was inactive.

`COc1cc(Cc2cnc(N)nc2N)cc(OCCCS(=O)(=O)O)c1OC`: the results for the growth inhibition in assay [1] and in assay [3] were -6% and 88% (active), respectively. In assay [2], the inhibition is 1%. Further, the outcome in assay [4], in assay [5], in assay [6] and in assay [7] was inactive.

Regarding `CCN(c1ccc(O)c(CN2CCCCC2)c1)c1ccc([N+](=O)[O-])cn1`, the growth inhibition in assay [1] was 64% (active); in assay [3] it was 94% (active). For the same molecule, the inhibition in assay [2] was 2%. Also, the result in assay [4], in assay [5], in assay [6] and in assay [7] was inactive.

As to `C=CCn1ccc2c3c(N)nc(N)nc3ccc21`, the values for the growth inhibition in assay [1] and in assay [3] were 91% (active) and 89% (active), respectively. Besides, in assay [2], the inhibition was -7%. The result in assay [4], in assay [5], in assay [6] and in assay [7] was inactive.

Take `COc1ccc2c(CNCCCCCCNCc3c(OC)ccc4cc(OC)ccc34)c(OC)ccc2c1`: the values for the growth inhibition in assay [1] and in assay [3] were 79% (active) and 101% (active), respectively. The inhibition in assay [2] is -7%. The outcome in assay [4], in assay [5], in assay [6] and in assay [7] was inactive.
